The values below come from PubChem BioAssay AID686978 (National Center for Advancing Translational Sciences (NCATS), 2013).

About 64,000 (15%) of roughly 420,000 compounds were called active. Inconclusive results (about 27%) are left out. Calls come from the whole dose curve; as a rule, active = well fitted inhibition curve with a large enough effect; inconclusive = small, poorly fitted or top-dose-only effect; inactive = flat fitted curve, though single readings scatter. Not all results are given here. Entries that show only a call come without a potency.
Potency is the fitted concentration of half-maximal effect.

The nature of this assay: qHTS for Inhibitors of human tyrosyl-DNA phosphodiesterase 1 (TDP1): qHTS in cells in absence of CPT. Note: nearly all actives have a fitted effect of over 55% in size. To be noted: DT40 Tdp1-/- hTDP1 cells, no CPT, ATP luminescence, 48 h; activity change, negative = growth inhibition: at 46.2 µM (top of the series). In a few lines: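 A cellular qHTS used chicken DT40 cells lacking endogenous Tdp1 but carrying stably transfected human TDP1. Compounds were applied without camptothecin, and cell growth kinetics were judged by ATP-dependent luminescence after ≥48 hr.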
Background: qHTS replaces the single test concentration by a dilution series.
As to `CCOC(=O)C1CCN(c2ccc(C(=O)O)cc2[N+](=O)[O-])CC1`, the Potency result is “inactive”. With `CCc1cc2c(cc3c(=O)n(CC(=O)NCCc4ccc(OC)c(OC)c4)ncn32)s1` the entry was “inactive”.

On to `O=C(NN1C(=O)C2C(C1=O)C1C=CC2C12CC2)c1ccccc1Cl` (centres undefined), for which the Potency entry was “inactive”. The same measure for `c1ccc2cc(C3=NCCN3)ccc2c1`: “inactive”; for `O=C(c1cccc(Br)c1)N1CCN(Cc2cc(=O)n3nc(-c4ccccc4)sc3n2)CC1`: “inactive”; for `O=C(CSc1nnc(-c2ccoc2)o1)N1CCOCC1`: “inactive”.

Take `O=C(Nc1ccc(Cl)cc1)C1Cc2c(-c3ccc4c(c3)OCO4)ccnc2O1` (centres undefined): the Potency is 20.6 µM (active). In the case of `CCCCCC(=O)Nc1ccc(C(=O)N/N=C/c2ccc([N+](=O)[O-])cc2)cc1`, the Potency result is “inactive”. Turning to `Cc1cc2nc3n(c2cc1C)CC1CC(C(=O)NCCC(C)C)N(C)C31` (centres undefined), the Potency result was “inactive”.

Take `O=C(Cc1ccc(F)cc1)NC1CCCC1`: the Potency entry is “inactive”. With `COc1cc(OC)cc(C(=O)NCCCn2ccnc2)c1` the entry was “inactive”.

Turning to `CCNC(=O)COC(=O)CCNC(=O)c1cccc(C)c1`, the Potency result was “inactive”. The same measure for `O=C(CCSCc1ccccc1F)N1CCN(c2ccc(Cl)cc2)CC1`: 18.4 µM (active); for `CC1CC(=O)Nc2ccccc2N1S(=O)(=O)c1cccs1` (centres undefined): “inactive”. As for `CCN(CC)CCN(C(=O)c1ccc(S(=O)(=O)N2CCOCC2)cc1)c1nc2cc3c(cc2s1)OCCO3`, the Potency entry is “inactive”. Regarding `O=C(c1ccc(Oc2ccc(Cl)cc2)c([N+](=O)[O-])c1)N1CCCC1`, the Potency was 14.6 µM (active). Turning to `COc1ccc(Cc2nnc(SC)[nH]c2=O)cc1`, the Potency result is “inactive”. The same measure for `Cc1ccc(S(=O)(=O)N(C)c2ccc(OCC(=O)NC3=NCCS3)cc2)cc1`: “inactive”; for `COc1ccnc(Oc2ccccc2)n1`: “inactive”. With `O=C1NC(=O)C2C1C(c1ccc([N+](=O)[O-])cc1)=NN2Cc1ccccc1` (centres undefined) the entry was “inactive”; with `COc1ccc(-c2cc(=O)oc3cc(OCC(=O)N(C)C4CCS(=O)(=O)C4)ccc23)cc1` (centres undefined), “inactive”; with `O=C(Nc1ccccc1)/C(=C/c1ccc([N+](=O)[O-])cc1)NC(=O)c1ccccc1`, “inactive”. The same measure for `CN(C)CCCN(C(=O)COc1ccccc1)c1nc2c(Cl)cccc2s1`: “inactive”; for `CCN(CC)CCNC(=O)c1ccc(NC(=O)c2cc(-c3ccncc3)nc3ccccc23)cc1`: 23.1 µM (active).

With `Cc1cc(NC(=O)CCC(=O)N(CC(=O)NCC2CCCO2)c2ccccc2)no1` (centres undefined), the Potency result was “inactive”. With `O=C1C2C3C=CC(C4CC34)C2C(=O)N1/N=C/c1ccc(-c2ccccc2[N+](=O)[O-])o1` (centres undefined) the figure was 18.4 µM (active); with `Cc1csc(-c2nc3ccccc3n2C)n1`, 18.8 µM (active); with `CCOC(=O)c1ccc(NC(=O)CSc2nc3c([nH]c4ccccc43)c(=O)n2C)cc1`, 9.2 µM (active). With `O=CN1CCN(C(=O)c2ccc3c(c2)OCO3)CC1` the entry was “inactive”. For the compound `O=[N+]([O-])c1ccc2nc(-c3ccccn3)[nH]c2c1`, the Potency is 1.16 µM (active).

As for `O=C(NCCOc1ccccc1)c1ccccc1`, the Potency result is “inactive”. In the case of `CC(C)(C)c1cc(NC(=O)NN2CCOCC2)nn1-c1c(Cl)cc(Cl)cc1Cl`, the Potency was 14.6 µM (active). On to `O=S1(=O)CCN2C(=N1)SC1=C2CCN(Cc2ccccc2)C1`, for which the Potency entry was “inactive”. For the compound `CCCCC(=O)N(C)c1c(CC)nc2c(OCc3ccc(Cl)cc3Cl)cccn12`, the Potency was 9.2 µM (active). Regarding `COC(C[C@H](O)CC(=O)[C@@H](C)OCc1ccccc1)OC`, the Potency result was “inactive”. With `CCCCn1c(N)c(N(CCC(C)C)C(=O)COC(=O)c2ccc(CC)cc2)c(=O)[nH]c1=O` the entry was “inactive”. With `COc1ccc(NC(=S)NC2CCS(=O)(=O)C2)cc1` (centres undefined) the entry was “inactive”.

`C#CC(C)(C)NC(=O)CSc1nc2c(c(=O)n(C)c(=O)n2C)n1CCCC`: the Potency result is “inactive”.

Turning to `COc1ccc(N2CCN(S(=O)(=O)c3cc4c5c(c3)C(C)C(=O)N5CCC4)CC2)cc1` (centres undefined), the Potency result is “inactive”. For `O=C(O)c1ccccc1/C=N/Nc1ccc(S(=O)(=O)Nc2ccc(Cl)cc2)cc1[N+](=O)[O-]`, the Potency result is “inactive”. Consider `C[C@H](CO)N1C[C@H](C)[C@H](CN(C)C(=O)Nc2ccc3c(c2)OCO3)Oc2ncc(Br)cc2C1=O`, for which the Potency result is “inactive”.

For `Cc1ccc(C)c(CN2C(=O)c3ccccc3S(=O)c3ccc(C(=O)N4CCOCC4)cc32)c1` (centres undefined), the Potency entry was “inactive”. In the case of `CCc1ccc(NC(=O)CS(=O)CC(=O)N2CCN(c3ccccc3F)CC2)cc1` (centres undefined), the Potency result is “inactive”.

As to `CCCc1nn(C)c2c(=O)[nH]c(-c3cc(S(N)(=O)=O)ccc3OCC)nc12`, the Potency result is “inactive”. In the case of `COP1(=O)C[C@@H](O)[C@@H](O)[C@@H](COCc2ccccc2)O1` (some centres undefined), the Potency entry is “inactive”. Turning to `COc1ccc(Cl)cc1C(=O)OCC(=O)NCc1cccs1`, the Potency result was “inactive”. In the case of `CCOC(=O)c1ccc(NC(=O)c2cc(=O)[nH]c3ccccc23)cc1`, the Potency entry was “inactive”. With `COc1ccccc1C(=O)NCCC(=O)NC(C)CCc1ccccc1` (centres undefined) the entry was “inactive”; with `CC(OC(=O)c1c(F)cccc1F)C(=O)NCCC1=CCCCC1` (centres undefined), “inactive”; with `O=C(CCN1C(=O)[C@H]2CC=CC[C@H]2C1=O)NCc1nc(-c2ccccc2)no1`, “inactive”. As to `CCN(CC)CCOCCOc1ccc(Cl)c2ccccc12`, the Potency was 16.4 µM (active). As for `Cc1c(CCC(=O)O)c(=O)oc2c(C)c(OCc3ccccc3Cl)ccc12`, the Potency result was “inactive”.

Take `COc1ccc(S(=O)(=O)Nc2ccc3cn[nH]c3c2)cc1[N+](=O)[O-]`: the Potency result is “inactive”. With `Cc1ccc(NC(=O)c2ccn(C(=O)Nc3ccccc3)n2)c(C)c1` the entry was “inactive”. The same measure for `OCCC1CN(Cc2ccc3nsnc3c2)CCN1C1CCCC1` (centres undefined): “inactive”. Turning to `C=CCn1c(SCC(=O)NCC2CCCO2)nc2sc(C)c(C)c2c1=O` (centres undefined), the Potency entry was “inactive”. The same measure for `Cc1nn(CC(=O)Nc2nc3ccccc3s2)c(C)c1[N+](=O)[O-]`: “inactive”; for `Cc1ccc(NC(=O)OCc2cncs2)cc1`: “inactive”; for `O=C(CNC(=O)c1ccccc1F)OCC(=O)c1c[nH]c2ccccc12`: “inactive”.

Turning to `Cc1ccc2occ(/C=N/NC(=O)c3ccccc3C)c(=O)c2c1`, the Potency is 14.6 µM (active). With `O=C(NCCc1ccccn1)c1ccc(COc2ccccc2)o1` the entry was “inactive”. The same measure for `COc1ccc(CCNC(=O)Nc2ccc3c(c2)c(=O)n(C)n3C)cc1OC`: “inactive”. With `Cc1cccc(-n2ncc(C#N)c2-n2cccc2)c1` the entry was “inactive”; with `CCOC(=O)C1CCN(C(=O)Cn2nc(C)c3c(C)n(-c4ccccc4)nc3c2=O)CC1`, “inactive”.
